According to the supplement of paper PMC10849652:
Of roughly 7,900 targets only a part is listed; those with a hit were picked by preference. About 0.6% of all pairs of compound and target were hits. A number with no mark means an inactive call.

Legend:
Assay in all cases: log2 fold change, soluble protein after heating vs DMSO (PISA); higher = thermal stabilisation; K562 cells, 10 uM, 30 min; active = over 0.2 and 3.5 SD of the protein, either way, in both replicates (recomputed)
[1] = compound: CC[C@@H]1C(=O)N(C)c2cnc(Nc3ccc(C(=O)NC4CCN(C)CC4)cc3OC)nc2N1C1CCCC1
In short: (§1)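 For each measurement, 10 μM compound was applied for 30 min to K562 cells at 2×10^6 cells/mL. Aliquots were heated for 3 min across 48°C-58°C, pooled, and extracted in PBS with 0.5% NP-40 at 4°C; the supernatant after 21,000xg for 90 min was soluble protein. This was quantified by TMTpro 16plex LC-MS/MS with channel sums equalised, and thermal stability was reported relative to control samples from duplicates, on a log2 fold-change scale.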

volasertib = compound: CC[C@@H]1C(=O)N(C)c2cnc(Nc3ccc(C(=O)N[C@H]4CC[C@H](N5CCN(CC6CC6)CC5)CC4)cc3OC)nc2N1C(C)C [volasertib]
In short: as §1

[2] = compound: CC[C@H](C)N1C=C(C2=C(C=C(C=C21)C3=CN=C(C=C3)N4CCNCC4)C(=O)NCC5=C(C=C(NC5=O)C)C)C
In short: as §1

epoxomicin = compound: CC[C@H](C)[C@@H](C(=O)N[C@@H]([C@@H](C)O)C(=O)N[C@@H](CC(C)C)C(=O)[C@]1(CO1)C)NC(=O)[C@H]([C@@H](C)CC)N(C)C(=O)C [epoxomicin]
In short: as §1

[3] = compound: CCn1c(C(=O)N(C2CC2)C2CC2)cc2c3c(ncn3C)c(Nc3cc(C)n(C)n3)nc21
In short: as §1

[4] = compound: CCn1cc(-c2ccnc3[nH]c(-c4cccc(CN(C)C)c4)cc23)c(-c2ccc(NC(=O)N(C)C)cc2)n1
In short: as §1

[5] = compound: CN(C)CC(=O)Nc1ccc2[nH]c(=O)c3ccccc3c2c1
In short: as §1

rosiglitazone = compound: CN(CCOC1=CC=C(C=C1)C[C@H]2C(=O)NC(=O)S2)C3=CC=CC=N3 (racemic) [rosiglitazone]
In short: as §1

[6] = compound: CN1C2=C(C3=C1C(=O)N(N=C3)CC4=CC(=CC=C4)N)SC(=C2)S(=O)C
In short: as §1

[7] = compound: CN1CCC(CNc2ccc3ncc(-c4cccc(OC(F)(F)F)c4)n3n2)CC1
In short: as §1

saracatinib = compound: CN1CCN(CCOc2cc(OC3CCOCC3)c3c(Nc4c(Cl)ccc5c4OCO5)ncnc3c2)CC1 [saracatinib]
In short: as §1

sotrastaurin = compound: CN1CCN(c2nc(C3=C(c4c[nH]c5ccccc45)C(=O)NC3=O)c3ccccc3n2)CC1 [sotrastaurin]
In short: as §1

alvocidib = compound: CN1CC[C@H](c2c(O)cc(O)c3c(=O)cc(-c4ccccc4Cl)oc23)[C@H](O)C1 [alvocidib]
In short: as §1

Tubastatin A = compound: CN1CCc2c(c3ccccc3n2Cc2ccc(C(=O)NO)cc2)C1 [Tubastatin A]
In short: as §1

[8] = compound: CNC(=O)C1=CC=CC=C1NC2=NC(=NC=C2Cl)NC3=C(C=C(C=C3)N4CCOCC4)OC
In short: as §1

defactinib = compound: CNC(=O)c1ccc(Nc2ncc(C(F)(F)F)c(NCc3nccnc3N(C)S(C)(=O)=O)n2)cc1 [defactinib]
In short: as §1

rucaparib = compound: CNCc1ccc(-c2[nH]c3cc(F)cc4c3c2CCNC4=O)cc1 [rucaparib]
In short: as §1

[9] = compound: CNc1nc(-c2ccc3c(N)n[nH]c3c2)cc(N2C[C@@H](C(=O)NC3CCCCC3)CC[C@H]2C)n1
In short: as §1

encorafenib = compound: COC(=O)N[C@@H](C)CNc1nccc(-c2cn(C(C)C)nc2-c2cc(Cl)cc(NS(C)(=O)=O)c2F)n1 [encorafenib]
In short: as §1

[10] = compound: COC(=O)[C@H](CCSC)NC(=O)C1=C(C=C(C=C1)NC[C@H](CS)N)C2=CC=CC=C2
In short: as §1

UniProt Q96AX1, sequence (Q96AX1 whole entry, looked up): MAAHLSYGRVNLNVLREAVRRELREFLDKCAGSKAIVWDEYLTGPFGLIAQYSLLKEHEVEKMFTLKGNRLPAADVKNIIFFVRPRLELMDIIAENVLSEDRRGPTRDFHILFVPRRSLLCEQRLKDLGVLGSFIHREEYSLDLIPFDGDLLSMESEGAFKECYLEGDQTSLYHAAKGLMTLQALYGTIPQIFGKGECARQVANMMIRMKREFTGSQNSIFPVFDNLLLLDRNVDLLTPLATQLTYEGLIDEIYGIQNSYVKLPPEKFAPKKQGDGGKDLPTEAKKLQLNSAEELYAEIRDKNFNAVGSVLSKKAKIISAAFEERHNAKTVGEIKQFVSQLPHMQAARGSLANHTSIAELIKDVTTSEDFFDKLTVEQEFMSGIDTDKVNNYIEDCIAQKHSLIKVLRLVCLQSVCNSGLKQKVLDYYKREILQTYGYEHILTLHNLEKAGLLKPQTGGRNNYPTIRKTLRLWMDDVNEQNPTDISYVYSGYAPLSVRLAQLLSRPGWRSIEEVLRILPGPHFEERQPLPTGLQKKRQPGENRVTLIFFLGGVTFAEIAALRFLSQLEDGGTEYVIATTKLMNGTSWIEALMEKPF
UniProt Q7Z7E8, sequence (Q7Z7E8 whole entry, looked up): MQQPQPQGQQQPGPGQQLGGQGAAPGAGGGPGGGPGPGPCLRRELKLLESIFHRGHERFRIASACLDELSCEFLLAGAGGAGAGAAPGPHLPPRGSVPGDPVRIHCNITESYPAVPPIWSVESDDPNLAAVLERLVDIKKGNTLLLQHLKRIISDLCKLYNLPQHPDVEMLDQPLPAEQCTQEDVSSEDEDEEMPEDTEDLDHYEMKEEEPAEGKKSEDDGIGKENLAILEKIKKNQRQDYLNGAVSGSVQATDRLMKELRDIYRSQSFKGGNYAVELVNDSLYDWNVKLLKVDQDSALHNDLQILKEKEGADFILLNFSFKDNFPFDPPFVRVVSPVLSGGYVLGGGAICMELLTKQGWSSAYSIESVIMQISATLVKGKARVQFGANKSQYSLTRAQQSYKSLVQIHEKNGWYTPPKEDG
UniProt Q9UHP3, sequence (Q9UHP3 whole entry, looked up): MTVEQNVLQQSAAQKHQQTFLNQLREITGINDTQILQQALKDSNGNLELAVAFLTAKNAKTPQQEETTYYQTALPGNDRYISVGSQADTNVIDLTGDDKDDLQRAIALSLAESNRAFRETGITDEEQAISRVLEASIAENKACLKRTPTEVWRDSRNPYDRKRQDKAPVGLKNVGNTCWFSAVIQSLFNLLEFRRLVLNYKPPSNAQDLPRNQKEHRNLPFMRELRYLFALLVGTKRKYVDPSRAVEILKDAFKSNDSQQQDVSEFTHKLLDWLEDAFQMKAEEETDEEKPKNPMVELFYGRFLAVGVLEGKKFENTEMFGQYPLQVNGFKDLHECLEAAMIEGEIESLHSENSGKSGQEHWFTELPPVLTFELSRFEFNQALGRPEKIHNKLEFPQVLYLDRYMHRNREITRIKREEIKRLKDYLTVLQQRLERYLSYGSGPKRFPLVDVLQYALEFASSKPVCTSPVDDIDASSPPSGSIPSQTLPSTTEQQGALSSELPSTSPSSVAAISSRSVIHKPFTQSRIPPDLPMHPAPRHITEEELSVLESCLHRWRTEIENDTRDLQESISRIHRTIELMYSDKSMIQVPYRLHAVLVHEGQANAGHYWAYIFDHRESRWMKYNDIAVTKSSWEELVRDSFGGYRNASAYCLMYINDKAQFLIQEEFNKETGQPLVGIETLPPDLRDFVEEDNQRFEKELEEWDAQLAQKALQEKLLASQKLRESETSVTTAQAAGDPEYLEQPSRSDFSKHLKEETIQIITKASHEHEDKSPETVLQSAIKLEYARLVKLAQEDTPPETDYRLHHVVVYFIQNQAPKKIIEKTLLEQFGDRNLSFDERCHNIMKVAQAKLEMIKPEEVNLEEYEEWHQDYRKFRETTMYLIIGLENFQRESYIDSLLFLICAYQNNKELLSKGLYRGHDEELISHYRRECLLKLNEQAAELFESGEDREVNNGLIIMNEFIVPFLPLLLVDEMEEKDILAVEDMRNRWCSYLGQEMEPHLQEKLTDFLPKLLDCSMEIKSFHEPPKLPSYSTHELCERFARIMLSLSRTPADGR
UniProt Q641Q2, sequence (Q641Q2 whole entry, looked up): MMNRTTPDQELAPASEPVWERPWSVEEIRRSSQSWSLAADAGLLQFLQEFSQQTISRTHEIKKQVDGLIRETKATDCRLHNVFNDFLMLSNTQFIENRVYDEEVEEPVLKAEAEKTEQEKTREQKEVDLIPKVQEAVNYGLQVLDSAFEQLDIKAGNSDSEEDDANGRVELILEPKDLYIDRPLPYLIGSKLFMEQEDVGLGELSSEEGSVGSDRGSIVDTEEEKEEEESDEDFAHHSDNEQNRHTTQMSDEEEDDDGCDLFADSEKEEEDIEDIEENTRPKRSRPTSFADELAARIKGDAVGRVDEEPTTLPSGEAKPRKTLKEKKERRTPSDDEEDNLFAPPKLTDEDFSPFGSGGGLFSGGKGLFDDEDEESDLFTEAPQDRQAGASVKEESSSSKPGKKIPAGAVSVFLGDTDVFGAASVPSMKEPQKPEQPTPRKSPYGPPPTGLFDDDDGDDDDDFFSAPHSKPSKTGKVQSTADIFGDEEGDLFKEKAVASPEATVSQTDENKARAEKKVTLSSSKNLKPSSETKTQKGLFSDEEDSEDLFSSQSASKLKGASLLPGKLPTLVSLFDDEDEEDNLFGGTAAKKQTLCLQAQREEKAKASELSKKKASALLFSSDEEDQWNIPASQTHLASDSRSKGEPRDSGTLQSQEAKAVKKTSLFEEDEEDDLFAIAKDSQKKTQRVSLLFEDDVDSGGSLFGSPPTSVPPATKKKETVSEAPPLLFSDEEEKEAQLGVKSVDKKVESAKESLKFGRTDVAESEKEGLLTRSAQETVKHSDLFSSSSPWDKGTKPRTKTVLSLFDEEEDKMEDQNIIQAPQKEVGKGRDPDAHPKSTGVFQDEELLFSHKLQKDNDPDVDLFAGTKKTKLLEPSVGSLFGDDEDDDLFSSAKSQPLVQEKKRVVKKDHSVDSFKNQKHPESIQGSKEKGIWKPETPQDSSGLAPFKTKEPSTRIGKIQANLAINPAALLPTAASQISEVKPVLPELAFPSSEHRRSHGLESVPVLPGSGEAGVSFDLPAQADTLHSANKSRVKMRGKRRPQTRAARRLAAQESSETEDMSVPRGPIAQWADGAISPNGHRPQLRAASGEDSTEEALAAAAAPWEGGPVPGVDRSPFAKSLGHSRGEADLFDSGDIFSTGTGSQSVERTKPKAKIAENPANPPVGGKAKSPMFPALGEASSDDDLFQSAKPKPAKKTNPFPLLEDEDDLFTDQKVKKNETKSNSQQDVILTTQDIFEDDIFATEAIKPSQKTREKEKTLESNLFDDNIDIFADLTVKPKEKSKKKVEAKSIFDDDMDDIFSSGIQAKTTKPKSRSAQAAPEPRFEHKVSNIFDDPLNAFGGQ
UniProt Q96JC1, sequence (Q96JC1 whole entry, looked up): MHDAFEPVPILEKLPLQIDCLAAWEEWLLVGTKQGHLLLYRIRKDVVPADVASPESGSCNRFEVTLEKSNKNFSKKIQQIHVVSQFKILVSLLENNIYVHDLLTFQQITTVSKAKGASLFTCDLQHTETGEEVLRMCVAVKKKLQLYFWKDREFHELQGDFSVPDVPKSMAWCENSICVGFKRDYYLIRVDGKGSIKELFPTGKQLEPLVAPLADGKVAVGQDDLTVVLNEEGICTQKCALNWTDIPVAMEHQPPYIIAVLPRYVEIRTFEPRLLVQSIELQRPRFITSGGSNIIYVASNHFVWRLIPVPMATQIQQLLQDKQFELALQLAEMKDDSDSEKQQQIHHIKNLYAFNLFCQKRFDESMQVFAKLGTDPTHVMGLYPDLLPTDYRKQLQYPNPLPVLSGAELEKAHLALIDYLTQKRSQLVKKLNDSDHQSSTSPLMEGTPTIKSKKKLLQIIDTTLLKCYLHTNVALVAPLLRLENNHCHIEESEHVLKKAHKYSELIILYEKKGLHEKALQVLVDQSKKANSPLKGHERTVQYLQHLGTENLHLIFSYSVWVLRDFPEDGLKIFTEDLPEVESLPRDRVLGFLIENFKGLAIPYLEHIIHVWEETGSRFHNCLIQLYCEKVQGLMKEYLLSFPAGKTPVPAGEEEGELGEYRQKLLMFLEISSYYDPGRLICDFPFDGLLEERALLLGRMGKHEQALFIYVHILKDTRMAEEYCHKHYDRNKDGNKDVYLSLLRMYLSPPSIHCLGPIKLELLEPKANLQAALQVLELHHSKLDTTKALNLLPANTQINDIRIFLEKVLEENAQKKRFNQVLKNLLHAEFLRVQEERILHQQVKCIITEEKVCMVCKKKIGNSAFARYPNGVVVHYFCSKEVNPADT

| Target | log2 fold change [1] | log2 fold change (volasertib) | log2 fold change [2] | log2 fold change (epoxomicin) | log2 fold change [3] | log2 fold change [4] | log2 fold change [5] | log2 fold change (rosiglitazone) | log2 fold change [6] | log2 fold change [7] | log2 fold change (saracatinib) | log2 fold change (sotrastaurin) | log2 fold change (alvocidib) | log2 fold change (Tubastatin A) | log2 fold change [8] | log2 fold change (defactinib) | log2 fold change (rucaparib) | log2 fold change [9] | log2 fold change (encorafenib) | log2 fold change [10] |
| --- | --- | --- | --- | --- | --- | --- | --- | --- | --- | --- | --- | --- | --- | --- | --- | --- | --- | --- | --- | --- |
| USP9X (UniProt Q93008) | -0.108 | -0.382 (active) | 0.038 | 0.01 | -0.027 | -0.056 | 0.01 | 0.037 | -0.028 | -0.21 | -0.006 | -0.073 | -0.056 | -0.014 | -0.022 | -0.03 | 0.032 | -0.003 | 0.082 | -0.009 |
| WASHC2A (UniProt Q641Q2) | -0.058 | -0.15 | 0.026 | 0.022 | 0.018 | 0.052 | -0.046 | -0.004 | 0.037 | -0.18 | 0.013 | 0.001 | 0.052 | 0.016 | 0.015 | 0.01 | 0.045 | -0.039 | 0.019 | 0.017 |
| VPS33A (UniProt Q96AX1) | -0.224 | -0.359 (active) | 0.043 | 0.039 | -0.031 | -0.004 | 0.059 | 0.062 | 0.035 | -0.208 | -0.036 | -0.174 | -0.071 | 0.033 | -0.043 | -0.06 | 0.045 | -0.013 | -0.003 | -0.025 |
| VPS18 (UniProt Q9P253) | -0.22 | -0.398 (active) | 0.086 | -0.019 | -0.009 | -0.059 | 0.046 | 0.042 | 0.005 | -0.231 | -0.034 | -0.156 | -0.118 | -0.052 | -0.003 | -0.068 | 0.099 | 0.029 | 0.031 | -0.076 |
| USP25 isoform 3 (UniProt Q9UHP3) | -0.085 | -0.297 (active) | 0.046 | 0.008 | -0.016 | -0.004 | 0.041 | 0.022 | -0.03 | -0.006 | 0.045 | -0.003 | -0.031 | 0.061 | 0.044 | -0.045 | 0.019 | -0.028 | 0.01 | -0.033 |
| VPS39 (UniProt Q96JC1) | -0.206 | -0.354 (active) | 0.054 | -0.017 | -0.033 | -0.091 | 0.022 | 0.044 | 0.008 | -0.187 | 0 | -0.097 | -0.035 | 0.033 | -0.015 | -0.068 | 0.039 | 0.005 | -0.006 | -0.03 |
| UBE2Q1 (UniProt Q7Z7E8) | -0.087 | -0.295 (active) | 0.015 | -0.042 | -0.075 | -0.048 | 0.027 | 0.061 | -0.007 | -0.212 | -0.023 | -0.001 | -0.069 | 0.027 | 0.05 | -0.143 | -0.008 | 0.048 | 0.04 | -0.017 |
| TOE1 (UniProt Q96GM8) | 0.067 | 0.154 | -0.023 | -0.148 | -0.067 | 0.035 | -0.043 | -0.03 | 0.107 | 0.35 (active) | 0.025 | -0.016 | 0.221 | 0.031 | 0.122 | 0.193 | -0.066 | 0.05 | 0.017 | 0.05 |
